Several values for one entry are separate records, joined by “and”; a condition that tells them apart may be missing. Equal entries are not always repeated. Records with an inconclusive call do not appear. The source holds several records for some structures; these can differ, active in one and inactive in another. Activity calls are given as the source filed them. The calls were made as follows, unless noted: active = hit-call score of the fitted dose curve at least 0.9, where 1 is the maximum; inconclusive = response in the unintended direction; inactive = score below 0.9.
Legend:
[1] = BSK_3C_Proliferation: Cell Proliferation Assessment in the BioMAP Diversity Plus: 3C Assay (AID 2283006; active = hit-call score of the fitted dose curve at least 0.9, where 1 is the maximum; inactive = score below 0.9;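 as to AC50: potency may reflect either rise or fall in cell number versus DMSO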); settings: primary human endothelial cells (HUVEC)
Outline: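 HUVEC, sub-confluent; 48 h chemical exposure; 10% TCA fix, 0.1% SRB stain, A560 total protein. Gain or loss of signal fitted both directions vs DMSO control.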

[2] = biological target: Peroxisome proliferator-activated receptor gamma (Homo sapiens) (UniProt P37231); test: ATG_PPARg_TRANS: Attagene TRANS-FACTORIAL HepG2 Assay for human Peroxisome Proliferator-activated Receptor-gamma (PPARg) (AID 2283007)
Outline: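 Gain-of-signal endpoint relative to DMSO, derived from reporter mRNA levels quantified by RT-PCR and capillary electrophoresis. Cells were HepG2 transiently expressing a chimeric NR-Gal4 construct with GAL4-UAS reporters, exposed to chemicals for 24 h.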

[3] = biological target: Nuclear receptor subfamily 1 group I member 2 (Homo sapiens) (UniProt O75469); test: ATG_PXR_TRANS: Attagene TRANS-FACTORIAL HepG2 Assay for human Pregnane X Receptor (PXR) (AID 2283008)
Outline: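 Transient HepG2 transfectants carrying multiplexed reporter transcription units; PXR activity read through a Gal4 chimera. 24 h exposure. RT-PCR/CE fluorescence; upward curve fit referenced to DMSO.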

[4] = biological target: human Retinoic Acid Receptor gamma (RARg), RARG (gene 5916) (UniProt P13631); test: ATG_RARg_TRANS: Attagene TRANS-FACTORIAL HepG2 Assay for human Retinoic Acid Receptor gamma (RARg) (AID 2283009)
Outline: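 Readout: reporter transcript levels via RT-PCR, 6-FAM primer-extension labelling, HpaI digestion and capillary electrophoresis. Cells: HepG2 carrying transfected RARg-GAL4 chimera plus UAS reporter set. Dosing 24 h; DMSO negative control.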

[5] = biological target: human RAR-related Orphan Receptor beta (RORb), RORB (gene 6096) (UniProt Q92753); test: ATG_RORb_TRANS: Attagene TRANS-FACTORIAL HepG2 Assay for human RAR-related Orphan Receptor beta (RORb) (AID 2283010)
Outline: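 HepG2, transient MRTU transfection (GAL4-UAS reporters, exogenous NR-Gal4 chimeras); 24 h compound exposure; total RNA → RT-PCR → 6-FAM primer extension → HpaI digest → CE fluorescence. Positive direction vs DMSO baseline.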

[6] = biological target: Retinoic acid receptor RXR-alpha (Homo sapiens) (UniProt P19793); test: ATG_RXRa_TRANS: Attagene TRANS-FACTORIAL HepG2 Assay for human Retinoid X Receptor alpha (RXRa) (AID 2283012)
Outline: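 Read-out: fluorescent reporter-transcript fragments quantified by capillary electrophoresis after RT-PCR. Transiently transfected HepG2 cells carrying GAL4-UAS reporters and NR-GAL4 chimeras were exposed to chemical for 24 h; activity scored as increase over DMSO.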

[7] = biological target: human Thyroid Receptor alpha (THRa1), THRA (gene 7067) (UniProt P10827); test: ATG_THRa1_TRANS: Attagene TRANS-FACTORIAL HepG2 Assay for human Thyroid Receptor alpha (THRa1) (AID 2283014)
Outline: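 HepG2 cells transiently transfected with multiplexed GAL4-UAS reporter units for exogenous chimeric THRa1-Gal4; reporter mRNA measured 24 h after dosing by RT-PCR, 6-FAM labelling, HpaI digestion and capillary electrophoresis. Gain-of-signal fitted versus DMSO baseline.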

[8] = read-out: E-selectin (Homo sapiens) (UniProt P16581); test: BSK_3C_Eselectin: BioMAP Diversity Plus: 3C Assay for Eselectin Biomarker Activity (AID 2283015; active = hit-call score of the fitted dose curve at least 0.9, where 1 is the maximum; inactive = score below 0.9;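 as to outcome: cell surface E-selectin protein quantified by ELISA 24 h after dosing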); settings: primary human endothelial cells (HUVEC); actives raise or lower the signal
Outline: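 Primary human umbilical vein endothelial cells (3C system) were dosed with chemical and cell-surface E-selectin measured by ELISA 24 h later. Bidirectional curve fitting used DMSO as negative control and baseline.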

[9] = read-out: Interleukin-1 alpha (IL1a), IL1A (gene 3552); test: BSK_BE3C_IL1a: BioMAP Diversity Plus: BE3C Assay for Interleukin-1 alpha (IL1a) Biomarker Activity (AID 2283016; active = hit-call score of the fitted dose curve at least 0.9, where 1 is the maximum; inactive = score below 0.9); settings: primary human bronchial epithelial cells; actives raise or lower the signal
Outline: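 ELISA read-out of IL-1a from human lung bronchial epithelial primary cells, 24 h post-dose. Gain or loss of signal fitted relative to DMSO negative control.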

[10] = read-out: Monocyte Chemoattractant Protein-1 (MCP1), CCL2 (gene 6347); test: BSK_3C_MCP1: BioMAP Diversity Plus: 3C Assay for Monocyte Chemoattractant Protein-1 (MCP1) Biomarker Activity (AID 2283017; active = hit-call score of the fitted dose curve at least 0.9, where 1 is the maximum; inactive = score below 0.9); settings: primary human endothelial cells (HUVEC); actives raise or lower the signal
Outline: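 Primary human umbilical vein endothelial cells (3C system) were exposed to test chemical for 24 h, after which MCP-1 was quantified by ELISA. Activity was fitted bidirectionally against DMSO as negative control and baseline.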

[11] = read-out: Monocyte Chemoattractant Protein-1 (MCP1), CCL2 (gene 6347); test: BSK_4H_MCP1: BioMAP Diversity Plus: 4H Assay for Monocyte Chemoattractant Protein-1 (MCP1) Biomarker Activity (AID 2283018; active = hit-call score of the fitted dose curve at least 0.9, where 1 is the maximum; inactive = score below 0.9); settings: primary human endothelial cells (HUVEC); actives raise or lower the signal
Outline: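 HUVEC primary cells, 24 h post-dose, MCP-1 by ELISA. Gain or loss of signal fitted bidirectionally vs DMSO baseline. Cytotoxicity: SRB stain (0.1% after 10% TCA fixation), read 560 nm, parallel cultures.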

[12] = read-out: Human Leukocyte Antigen - DR isotype (HLADR), HLA-DRA (gene 3122); test: BSK_3C_HLADR: BioMAP Diversity Plus: 3C Assay for Human Leukocyte Antigen - DR isotype (HLADR) Biomarker Activity (AID 2283019; active = hit-call score of the fitted dose curve at least 0.9, where 1 is the maximum; inactive = score below 0.9;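 as to outcome: ELISA of cell-surface HLA-DR on HUVEC 24 h after dosing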); settings: primary human endothelial cells (HUVEC); actives raise or lower the signal
Outline: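 Primary human umbilical vein endothelial cells (3C system) were dosed with compound and cell-surface HLA-DR was quantified by ELISA at 24 h. Activity was fitted bidirectionally against DMSO as negative control and baseline.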

[13] = read-out: Interleukin-8 (IL8), CXCL8 (gene 3576); test: BSK_3C_IL8: BioMAP Diversity Plus: 3C Assay for Interleukin-8 (IL8) Biomarker Activity (AID 2283020; active = hit-call score of the fitted dose curve at least 0.9, where 1 is the maximum; inactive = score below 0.9); settings: primary human endothelial cells (HUVEC); actives raise or lower the signal
Outline: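 HUVEC, 3C stimulation; 24 h compound exposure; IL-8 read by ELISA; gain or loss of signal fitted relative to DMSO control.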

[14] = biological target: human Vitamin D Receptor (VDR), VDR (gene 7421) (UniProt P11473); test: ATG_VDR_TRANS: Attagene TRANS-FACTORIAL HepG2 Assay for human Vitamin D Receptor (VDR) (AID 2283022)
Outline: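 HepG2 cells were transiently transfected with multiple GAL4-UAS reporter units, so signal reflects exogenous chimeric receptor-Gal4 activity. After 24 h compound exposure, reporter mRNA was measured by RT-PCR, fluorescent labelling and capillary electrophoresis, fitted for gain of signal versus DMSO.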

[15] = BSK_3C_SRB: Viability Assessment in the BioMAP Diversity Plus: 3C Assay (AID 2283023; active = hit-call score of the fitted dose curve at least 0.9, where 1 is the maximum; inactive = score below 0.9;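 also: fitted both ways against DMSO so a hit may be signal rise or drop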); settings: primary human endothelial cells (HUVEC)
Outline: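 Primary human umbilical vein endothelial cells in the 3C system were read 24 h after compound dosing. Total protein was stained with 0.1% sulforhodamine B after 10% TCA fixation and read at 560 nm, with bidirectional fitting against DMSO as baseline.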

[16] = read-out: Matrix Metallopeptidase 1 (MMP1), MMP1 (gene 4312); test: BSK_BE3C_MMP1: BioMAP Diversity Plus: BE3C Assay for Matrix Metallopeptidase 1 (MMP1) Biomarker Activity (AID 2283024; active = hit-call score of the fitted dose curve at least 0.9, where 1 is the maximum; inactive = score below 0.9); settings: primary human bronchial epithelial cells; actives raise or lower the signal
Outline: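 ELISA read-out of MMP1 in human lung bronchial epithelial primary cultures, 24 h post-dose; bidirectional curve fit vs DMSO baseline, gain or loss of signal scored.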

[17] = biological target: human RAR-related Orphan Receptor gamma (RORg), RORC (gene 6097) (UniProt P51449); test: ATG_RORg_TRANS: Attagene TRANS-FACTORIAL HepG2 Assay for human RAR-related Orphan Receptor gamma (RORg) (AID 2283011)
Outline: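 Readout: reporter transcript induction (RT-PCR, fluorescent primer extension, capillary electrophoresis) after 24 h compound exposure of transiently transfected HepG2 cells carrying a RORg-Gal4 chimera and GAL4-UAS reporters; DMSO served as baseline, with increasing signal fitted.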

[18] = biological target: human Retinoid X Receptor beta (RXRb), RXRB (gene 6257) (UniProt P28702); test: ATG_RXRb_TRANS: Attagene TRANS-FACTORIAL HepG2 Assay for human Retinoid X Receptor beta (RXRb) (AID 2283013)
Outline: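 Read-out: reporter mRNA induction via RT-PCR plus capillary electrophoresis fluorescence, analysed as signal increase relative to DMSO. Cells were human HepG2, transiently transfected with GAL4-UAS reporter constructs and chimeric receptor-Gal4 fusions, dosed for 24 h.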

[19] = read-out: Monokine induced gamma interferon (MIG), CXCL9 (gene 4283); test: BSK_3C_MIG: BioMAP Diversity Plus: 3C Assay for Monokine induced gamma interferon (MIG) Biomarker Activity (AID 2283021; active = hit-call score of the fitted dose curve at least 0.9, where 1 is the maximum; inactive = score below 0.9); settings: primary human endothelial cells (HUVEC); actives raise or lower the signal
Outline: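 HUVEC, 3C system; 24 h chemical exposure; MIG by ELISA; bidirectional fit vs DMSO baseline.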

[20] = biological target: Retinoic acid receptor alpha (Homo sapiens) (UniProt P10276); test: ATG_RARa_TRANS: Attagene TRANS-FACTORIAL HepG2 Assay for human Retinoic Acid Receptor alpha (RARa) (AID 2283005)
Outline: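 HepG2 transiently transfected with multiplex GAL4-UAS reporter units including a human RARa–GAL4 chimera; 24 h compound exposure. Reporter mRNA quantified by RT-PCR, 6-FAM labeling and capillary electrophoresis; gain of signal versus DMSO.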

Chain of human RAR-related Orphan Receptor beta (RORb), RORB (gene 6096) (Q92753 whole entry, looked up, the tested form may be a part): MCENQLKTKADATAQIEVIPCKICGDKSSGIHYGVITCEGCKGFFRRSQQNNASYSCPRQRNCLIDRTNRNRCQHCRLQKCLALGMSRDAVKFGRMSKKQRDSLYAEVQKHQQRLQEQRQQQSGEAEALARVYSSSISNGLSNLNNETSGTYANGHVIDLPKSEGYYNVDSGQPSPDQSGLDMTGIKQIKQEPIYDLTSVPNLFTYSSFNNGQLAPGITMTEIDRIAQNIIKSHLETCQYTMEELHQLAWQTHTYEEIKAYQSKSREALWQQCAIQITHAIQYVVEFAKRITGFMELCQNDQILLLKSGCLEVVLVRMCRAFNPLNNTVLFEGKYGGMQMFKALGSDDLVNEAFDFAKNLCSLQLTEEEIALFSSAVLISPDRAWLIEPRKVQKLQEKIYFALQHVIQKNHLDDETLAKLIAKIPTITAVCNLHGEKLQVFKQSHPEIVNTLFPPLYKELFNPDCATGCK
Chain of E-selectin (Homo sapiens) (P16581 whole entry, looked up): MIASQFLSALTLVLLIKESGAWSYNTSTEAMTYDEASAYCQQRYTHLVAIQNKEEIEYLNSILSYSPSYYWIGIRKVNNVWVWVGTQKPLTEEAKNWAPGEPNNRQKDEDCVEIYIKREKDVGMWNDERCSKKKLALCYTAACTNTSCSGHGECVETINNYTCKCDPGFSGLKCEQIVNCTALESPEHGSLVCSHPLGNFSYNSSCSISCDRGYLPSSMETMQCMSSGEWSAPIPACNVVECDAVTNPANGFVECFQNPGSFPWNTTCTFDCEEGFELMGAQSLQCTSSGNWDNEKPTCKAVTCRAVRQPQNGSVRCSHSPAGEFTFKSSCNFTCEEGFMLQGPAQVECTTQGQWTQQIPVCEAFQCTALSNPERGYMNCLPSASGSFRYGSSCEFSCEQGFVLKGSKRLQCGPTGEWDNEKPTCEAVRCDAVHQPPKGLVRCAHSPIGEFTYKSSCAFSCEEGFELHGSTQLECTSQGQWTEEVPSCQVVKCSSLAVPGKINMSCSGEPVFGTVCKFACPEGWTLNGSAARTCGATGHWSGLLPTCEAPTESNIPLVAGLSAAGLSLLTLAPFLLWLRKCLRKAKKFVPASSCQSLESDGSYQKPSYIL
Chain of human Retinoid X Receptor beta (RXRb), RXRB (gene 6257) (P28702 whole entry, looked up, the tested form may be a part): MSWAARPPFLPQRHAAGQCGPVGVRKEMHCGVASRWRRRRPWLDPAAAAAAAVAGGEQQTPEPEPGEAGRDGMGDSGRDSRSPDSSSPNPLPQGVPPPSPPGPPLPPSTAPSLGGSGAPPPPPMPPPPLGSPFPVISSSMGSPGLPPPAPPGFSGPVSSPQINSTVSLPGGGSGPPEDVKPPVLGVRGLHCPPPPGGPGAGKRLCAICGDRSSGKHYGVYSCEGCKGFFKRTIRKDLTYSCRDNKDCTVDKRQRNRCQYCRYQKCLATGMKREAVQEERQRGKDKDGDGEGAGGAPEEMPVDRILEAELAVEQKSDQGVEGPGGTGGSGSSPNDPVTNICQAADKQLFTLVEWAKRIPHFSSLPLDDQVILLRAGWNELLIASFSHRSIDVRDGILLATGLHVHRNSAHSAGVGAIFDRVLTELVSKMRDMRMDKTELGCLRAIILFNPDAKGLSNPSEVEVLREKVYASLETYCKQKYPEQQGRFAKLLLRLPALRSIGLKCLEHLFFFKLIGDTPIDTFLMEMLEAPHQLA
Chain of human Retinoic Acid Receptor gamma (RARg), RARG (gene 5916) (P13631 whole entry, looked up, the tested form may be a part): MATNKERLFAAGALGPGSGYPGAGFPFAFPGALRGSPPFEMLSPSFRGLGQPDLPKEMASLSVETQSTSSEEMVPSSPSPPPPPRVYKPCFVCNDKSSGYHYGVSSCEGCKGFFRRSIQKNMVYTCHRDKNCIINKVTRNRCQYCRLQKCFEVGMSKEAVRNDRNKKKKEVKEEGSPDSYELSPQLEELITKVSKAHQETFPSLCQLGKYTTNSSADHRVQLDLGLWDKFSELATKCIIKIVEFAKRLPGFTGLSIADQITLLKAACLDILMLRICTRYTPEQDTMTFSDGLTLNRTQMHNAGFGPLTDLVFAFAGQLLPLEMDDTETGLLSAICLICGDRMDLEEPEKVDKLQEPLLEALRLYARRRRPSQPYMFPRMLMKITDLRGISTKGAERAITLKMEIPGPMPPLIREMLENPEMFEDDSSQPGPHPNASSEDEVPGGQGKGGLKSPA
Chain of human RAR-related Orphan Receptor gamma (RORg), RORC (gene 6097) (P51449 whole entry, looked up, the tested form may be a part): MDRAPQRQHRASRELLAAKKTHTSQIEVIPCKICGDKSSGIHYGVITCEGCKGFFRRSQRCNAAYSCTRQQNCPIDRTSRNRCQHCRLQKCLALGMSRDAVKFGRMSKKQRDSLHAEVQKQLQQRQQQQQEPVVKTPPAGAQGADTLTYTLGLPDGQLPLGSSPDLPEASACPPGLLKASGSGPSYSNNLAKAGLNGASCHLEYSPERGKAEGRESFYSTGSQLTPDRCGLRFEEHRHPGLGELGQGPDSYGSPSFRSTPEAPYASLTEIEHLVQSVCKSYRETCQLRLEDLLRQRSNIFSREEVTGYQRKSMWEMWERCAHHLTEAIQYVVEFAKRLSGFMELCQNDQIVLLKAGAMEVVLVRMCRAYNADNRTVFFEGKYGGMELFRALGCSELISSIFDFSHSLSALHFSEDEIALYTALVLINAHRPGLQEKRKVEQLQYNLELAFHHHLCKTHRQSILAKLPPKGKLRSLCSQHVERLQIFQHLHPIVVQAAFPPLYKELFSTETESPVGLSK
Chain of human Thyroid Receptor alpha (THRa1), THRA (gene 7067) (P10827 whole entry, looked up, the tested form may be a part): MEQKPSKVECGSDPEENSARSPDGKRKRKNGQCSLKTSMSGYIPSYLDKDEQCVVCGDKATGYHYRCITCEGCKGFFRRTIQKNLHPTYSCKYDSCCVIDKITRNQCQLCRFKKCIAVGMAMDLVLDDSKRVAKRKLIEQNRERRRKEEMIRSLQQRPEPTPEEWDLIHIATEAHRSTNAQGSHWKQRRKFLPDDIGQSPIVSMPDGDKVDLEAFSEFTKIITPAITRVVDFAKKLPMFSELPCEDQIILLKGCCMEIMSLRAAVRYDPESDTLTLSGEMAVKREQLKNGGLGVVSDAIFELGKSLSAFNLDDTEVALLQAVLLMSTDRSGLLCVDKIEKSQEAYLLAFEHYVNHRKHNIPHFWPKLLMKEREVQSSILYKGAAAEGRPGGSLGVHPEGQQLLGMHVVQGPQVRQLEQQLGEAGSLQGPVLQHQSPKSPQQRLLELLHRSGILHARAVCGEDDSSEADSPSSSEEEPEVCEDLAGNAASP
Chain of Retinoic acid receptor alpha (Homo sapiens) (P10276 whole entry, looked up, the tested form may be a part): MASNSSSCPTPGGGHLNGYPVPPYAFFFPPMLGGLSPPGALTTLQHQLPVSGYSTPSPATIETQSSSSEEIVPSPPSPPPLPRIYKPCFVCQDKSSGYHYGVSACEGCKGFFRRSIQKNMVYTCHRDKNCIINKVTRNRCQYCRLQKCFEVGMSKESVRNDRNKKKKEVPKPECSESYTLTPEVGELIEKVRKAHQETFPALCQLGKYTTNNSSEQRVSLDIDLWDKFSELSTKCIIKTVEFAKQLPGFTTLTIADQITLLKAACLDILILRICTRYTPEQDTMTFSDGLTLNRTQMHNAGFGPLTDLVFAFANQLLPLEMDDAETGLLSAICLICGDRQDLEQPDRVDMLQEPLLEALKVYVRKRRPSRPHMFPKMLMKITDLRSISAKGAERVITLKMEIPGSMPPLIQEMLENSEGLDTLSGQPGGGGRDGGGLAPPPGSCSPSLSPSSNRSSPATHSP
Chain of human Vitamin D Receptor (VDR), VDR (gene 7421) (P11473 whole entry, looked up, the tested form may be a part): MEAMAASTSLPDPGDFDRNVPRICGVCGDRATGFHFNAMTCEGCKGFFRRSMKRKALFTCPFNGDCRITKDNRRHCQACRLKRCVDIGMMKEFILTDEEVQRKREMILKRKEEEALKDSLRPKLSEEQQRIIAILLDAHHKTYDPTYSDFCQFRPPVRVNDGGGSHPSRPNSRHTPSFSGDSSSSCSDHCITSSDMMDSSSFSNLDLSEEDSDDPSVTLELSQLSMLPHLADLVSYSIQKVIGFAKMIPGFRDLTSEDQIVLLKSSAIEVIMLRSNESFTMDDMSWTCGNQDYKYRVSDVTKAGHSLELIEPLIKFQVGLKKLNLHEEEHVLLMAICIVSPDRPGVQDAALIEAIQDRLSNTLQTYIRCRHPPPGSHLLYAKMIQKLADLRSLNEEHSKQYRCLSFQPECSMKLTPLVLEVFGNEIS
Chain of Peroxisome proliferator-activated receptor gamma (Homo sapiens) (P37231 whole entry, looked up, the tested form may be a part): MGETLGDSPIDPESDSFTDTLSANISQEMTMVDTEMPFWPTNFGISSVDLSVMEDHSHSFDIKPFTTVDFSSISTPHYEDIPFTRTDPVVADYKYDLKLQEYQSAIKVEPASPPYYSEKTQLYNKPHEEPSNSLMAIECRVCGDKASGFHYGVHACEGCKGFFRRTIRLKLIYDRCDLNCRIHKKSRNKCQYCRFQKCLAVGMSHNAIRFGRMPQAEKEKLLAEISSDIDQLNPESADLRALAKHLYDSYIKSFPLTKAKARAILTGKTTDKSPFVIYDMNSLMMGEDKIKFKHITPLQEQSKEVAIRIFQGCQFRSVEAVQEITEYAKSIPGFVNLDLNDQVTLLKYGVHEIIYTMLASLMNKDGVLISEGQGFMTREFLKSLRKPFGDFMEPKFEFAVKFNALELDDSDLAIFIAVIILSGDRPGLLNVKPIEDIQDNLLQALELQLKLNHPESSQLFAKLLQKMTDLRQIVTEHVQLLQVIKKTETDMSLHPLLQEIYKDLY
Chain of Nuclear receptor subfamily 1 group I member 2 (Homo sapiens) (O75469 whole entry, looked up, the tested form may be a part): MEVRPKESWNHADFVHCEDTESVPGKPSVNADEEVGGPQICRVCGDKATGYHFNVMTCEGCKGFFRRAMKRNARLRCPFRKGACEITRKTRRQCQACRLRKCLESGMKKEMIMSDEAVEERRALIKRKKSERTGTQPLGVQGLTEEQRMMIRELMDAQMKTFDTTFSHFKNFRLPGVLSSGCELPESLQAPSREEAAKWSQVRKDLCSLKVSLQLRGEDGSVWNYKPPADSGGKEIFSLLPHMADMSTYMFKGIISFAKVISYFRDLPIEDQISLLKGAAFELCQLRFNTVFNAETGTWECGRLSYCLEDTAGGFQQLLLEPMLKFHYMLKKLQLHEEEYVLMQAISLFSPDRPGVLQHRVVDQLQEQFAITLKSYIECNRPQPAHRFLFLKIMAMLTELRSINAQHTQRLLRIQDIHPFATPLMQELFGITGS

In the case of `OC(Cc1ccccc1Cl)(Cn1[nH]cnc1=S)C1(Cl)CC1` (stereo not drawn), the AC50 [1] is reported as 30.7 µM (active), the AC50 [2] is reported as 59.8 µM (active) and the AC50 [3] is reported as 17.7 µM (active). For the same compound, the outcome [4] was “inactive”, the outcome [5] was “inactive” and the outcome [6] was “inactive”. For the same compound, the AC50 [7] was 27.8 µM (active), the AC50 [8] was 20 µM (active) and the AC50 [9] was 33.2 µM (active). The outcome [10] was “inactive”, the AC50 [11] was 21.4 µM (active) and the AC50 [12] was 30.1 µM (active). For the same compound, the outcome [13] was “inactive”, the outcome [14] was “inactive” and the AC50 [15] was 32 µM (active). The outcome [16] was “inactive”.
With `c1ccc2sc(SNC3CCCCC3)nc2c1` the outcome [1] was “inactive”, the AC50 [2] was 6.77 µM (active) and the AC50 [3] was 20.2 µM (active). For the same compound, the outcome [5] was “inactive”, the outcome [17] was “inactive” and the outcome [18] was “inactive”. For the same compound, the outcome [7] was “inactive”, the outcome [8] was “inactive” and the outcome [9] was “inactive”. The outcome [11] was “inactive”, the AC50 [12] was 29.3 µM (active) and the outcome [13] was “inactive”. The outcome [19] was “inactive”, the outcome [14] was “inactive” and the outcome [15] was “inactive”. The outcome [16] was “inactive”.
With `CC(c1ccccc1)(c1ccc(O)cc1)c1ccc(O)cc1` the outcome [20] was “inactive”, the outcome [2] was “inactive” and the AC50 [3] was 2.54 µM (active). The outcome [14] was “inactive”.
With `Cc1cc(Cl)ccc1O` the outcome [20] was “inactive”, the outcome [2] was “inactive” and the outcome [3] was “inactive”. The outcome [6] was “inactive”, the AC50 [18] was 100 µM (active) and the outcome [14] was “inactive”.
In the case of `CCOC(=O)c1ccccc1S(=O)(=O)NC(=O)Nc1nc(Cl)cc(OC)n1`, the outcome [20] is reported as “inactive”, the outcome [3] is reported as “inactive” and the outcome [4] is reported as “inactive”. The outcome [5] was “inactive”, the outcome [7] was “inactive” and the outcome [14] was “inactive”.
For `CC(C)C(C)(N)C#N` (stereo not drawn), the outcome [20] was “inactive”, the outcome [3] was “inactive” and the outcome [17] was “inactive”. For the same compound, the outcome [18] was “inactive”, the outcome [7] was “inactive” and the outcome [14] was “inactive”.
For `Cc1cc(C(C)(C)c2ccc(O)c(C)c2)ccc1O`, the AC50 [1] was 14.3 µM (active), the AC50 [2] was 5.48 µM (active) and the AC50 [3] was 3.26 µM (active). For the same compound, the outcome [4] was “inactive”, the outcome [17] was “inactive” and the outcome [6] was “inactive”. For the same compound, the AC50 [8] was 15.8 µM (active), the AC50 [9] was 15.7 µM (active) and the AC50 [10] was 19.3 µM (active). The AC50 [11] was 12.5 µM (active), the AC50 [12] was 14.7 µM (active) and the AC50 [13] was 18.2 µM (active). The outcome [14] was “inactive”, the AC50 [15] was 17 µM (active) and the outcome [16] was “inactive”.
In the case of `CCCCC(CC)COC(=O)Cl` (stereo not drawn), the outcome [20] is reported as “inactive”, the outcome [2] is reported as “inactive” and the outcome [4] is reported as “inactive”. For the same compound, the outcome [18] was “inactive”.
For `CCOCn1c(-c2ccc(Cl)cc2)c(C#N)c(Br)c1C(F)(F)F`, the outcome [20] was “inactive”, the AC50 [2] was 4.71 µM (active) and the outcome [4] was “inactive”. The outcome [6] was “inactive”, the outcome [18] was “inactive” and the outcome [7] was “inactive”. For the same compound, the outcome [14] was “inactive”.
In the case of `CC1(C)[C@H](C(=O)O[C@H](C#N)c2cccc(Oc3ccccc3)c2)[C@@H]1/C=C(\Cl)C(F)(F)F`, the outcome [1] is reported as “inactive”, the AC50 [2] is reported as 5.86 µM (active) and 4.64 µM (active) and the AC50 [3] is reported as 152 nM (active) and 288 nM (active). The outcome [17] was “inactive”, the outcome [6] was “inactive” and the outcome [18] was “inactive”. The outcome [7] was “inactive”, the outcome [8] was “inactive” and the outcome [9] was “inactive”. For the same compound, the outcome [10] was “inactive”, the AC50 [11] was 1.11 µM (active) and 4.07 µM (active) and the outcome [12] was “inactive”. For the same compound, the outcome [13] was “inactive”, the outcome [19] was “inactive” and the outcome [14] was “inactive”. For the same compound, the outcome [15] was “inactive”, the AC50 [16] was 0.0142 µM (active) and the outcome [16] was “inactive”.
